# Experimental data published in PubChem BioAssay AID1851 (National Center for Advancing Translational Sciences (NCATS), 2009).
# About 2,600 (16%) of roughly 16,000 compounds were called active. Roughly 20% stayed inconclusive and do not appear here. Not all results are given here. A number with no mark means an inactive call. The call rests on the fitted dose curve; in most records, active means well fitted curve in the direction sought with a large enough effect; inconclusive means small, poorly fitted or top-dose-only effect, or effect the other way; inactive means no such curve, though single readings can be large or run the other way.
# Target: Cytochrome P450 2D6 (Homo sapiens) (UniProt P10635)
# Sequence (P10635 whole entry, looked up): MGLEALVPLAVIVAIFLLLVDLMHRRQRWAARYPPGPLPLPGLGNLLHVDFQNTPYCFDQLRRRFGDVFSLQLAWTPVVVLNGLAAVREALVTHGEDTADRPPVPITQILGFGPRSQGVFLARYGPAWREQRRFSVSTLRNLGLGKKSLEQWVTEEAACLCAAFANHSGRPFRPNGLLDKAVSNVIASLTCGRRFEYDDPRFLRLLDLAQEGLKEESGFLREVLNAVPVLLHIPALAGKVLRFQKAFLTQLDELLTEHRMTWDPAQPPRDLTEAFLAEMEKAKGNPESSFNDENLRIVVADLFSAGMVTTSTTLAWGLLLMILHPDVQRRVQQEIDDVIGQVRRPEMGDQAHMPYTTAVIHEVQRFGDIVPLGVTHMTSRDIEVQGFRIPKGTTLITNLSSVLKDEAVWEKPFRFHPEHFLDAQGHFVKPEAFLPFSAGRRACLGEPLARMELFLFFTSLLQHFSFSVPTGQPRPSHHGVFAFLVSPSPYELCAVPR
# Test: Cytochrome panel assay with activity outcomes
# Conditions: recombinant CYP, pro-luciferin dealkylation, luminescence, p450-cyp2d6; series mostly up to 57.1 µM
# On the % scale 0 is the no-effect control and ±100 the full control effect.
SMILES,AC50,"activity, negative = inhibition"
CN(C)CCCn1c2c3ccccc3ccc2c2oc(=O)c3ccccc3c21,1.26 µM (active),
Cc1cc(Cl)ccc1OCC(=O)N/N=C1\CCCc2ccccc21,inactive,
S=c1[nH]nc(CSCc2ccccc2Cl)n1-c1ccccc1,inactive,
COc1ccc(Oc2ncc3nc(-c4cccs4)c(=O)n(-c4ccccc4)c3n2)cc1,inactive,
CO[C@H]1COC(=O)C/C=C\[C@@H](C)[C@H](OC)COC(=O)[C@H]2CCCN2C(=O)C/C=C\[C@@H]1C,,18.5% [at 11.4 µM]
CSc1nc2c(c(C(F)(F)F)n1)CC(C)CC2 (stereo unspecified),inactive,
O=C(O)c1cc(-c2ccc3cc4c(cc3c2)OCO4)nc2ccccc12,,-6.77% [at 11.4 µM]
CC(O)(P(=O)(O)O)P(=O)(O)O,inactive,
CCOC(=O)Nc1ccc(NCc2ccc(F)cc2)nc1N,31.6 µM (active),
CCn1cc(C(=O)O)c(=O)c2cc(F)c(N3CCNCC3)nc21,,6.39% [at 25.6 µM]
O[C@H](CCCN1CCN(c2ncc(F)cn2)CC1)c1ccc(F)cc1,inactive,
Cc1ccc(C(c2nnnn2CC2CCCO2)N2CCN(C(=O)c3ccco3)CC2)cc1 (stereo unspecified),inactive,
O=C(Nc1ccc(Br)cc1)C1CCC(=O)N1Cc1ccccc1Cl (stereo unspecified),inactive,
CCCCN(C)Cc1c(C)[nH]c2ccc(Cl)cc2c1=O,3.16 µM (active),
CC(C)NC[C@@H](O)COc1ccc(COCCOC(C)C)cc1,inactive,
Cc1cc(CNC(=O)[C@@H]2C[C@H]2[C@@H](NP(=O)(c2ccccc2)c2ccccc2)c2ccccc2)nn1C,inactive,
COCCn1c(=O)c(-c2ccccc2)nc2cnc(Nc3cccc(OC)c3)nc21,inactive,
Cc1nn(C)c(C)c1CNC(=O)c1cnn2c1NC(c1ccccc1)CC2C(F)(F)F (stereo unspecified),inactive,
O=c1cnc2cnc(N3CCOCC3)nc2n1Cc1ccc(F)cc1,inactive,
Cc1ccccc1NC(=O)C1CC(=O)N(c2ccc3c4c(cccc24)CC3)C1 (stereo unspecified),inactive,
Cc1noc(C)c1C(=O)N1CCC2(CCCN(C(=O)NC(C)C)C2)CC1,inactive,
O=C(CC1C(=O)NCCN1C(=S)Nc1ccccc1)Nc1ccc2c(c1)OCCO2 (stereo unspecified),inactive,

SMILES,AC50,"activity, negative = inhibition"
COc1ccc2[nH]cc(CCNc3cc(-c4ccccc4OC)ncn3)c2c1,12.6 µM (active),
CCOC(=O)CCCN,,5.1% [at 11.4 µM]
Cc1ccnc(N2C(=O)C3C4CC(C(Br)C4Br)C3C2=O)c1 (stereo unspecified),inactive,
Cc1cccc2c1OCC/C2=N\NC(=O)COc1ccccc1,inactive,
COC(=O)c1ccc(C#CC(NP(=O)(c2ccccc2)c2ccccc2)c2ccccc2)cc1 (stereo unspecified),inactive,
CC12CCC(C(=O)Nc3ccccc3Br)(C/C1=N\O)C2(C)C (stereo unspecified),inactive,
O=C(Nc1ccccc1)N1CC2(CCN(C(=O)c3ccco3)CC2)C1,inactive,
CN(Cc1ccco1)c1ncnc2ccc(-c3ccccc3C(F)(F)F)cc12,10 µM (active),
O=C(O)C[C@@H](C(=O)O)C1c2ccccc2-c2ccccc21,,6.65% [at 11.4 µM]
C=CC[n+]1c(-c2ccc(C)cc2)csc1NNC(=O)Nc1ccccc1,3.16 µM (active),
Cc1cccc(CNc2nc(-c3cccnc3)nc3ccccc23)c1,25.1 µM (active),
COc1ncc2nc(-c3ccc(F)cc3)c(=O)n(Cc3ccc(F)cc3)c2n1,inactive,
O=C(c1cccc(F)c1)N1CCC2(CCCN(c3ccccc3)C2)CC1,inactive,
Cc1ccc(NNS(=O)(=O)c2ccc(C)cc2)cc1,5.62 µM (active),
O=C1CCCC=C1[C@H](O)c1ccc([N+](=O)[O-])cc1,,-11.2% [at 11.4 µM]
Cc1cc(C)c(-c2noc(C(=O)OC(C)(C)C)c2C(=O)OC(C)(C)C)c(C)c1,inactive,
COC(=O)CSc1nc(C)cc(C(F)(F)F)c1C#N,inactive,
CCC(=O)O[C@@H]1[C@H](C)O[C@H](O[C@H]2[C@@H](N(C)C)[C@H](O)[C@@H](O[C@@H]3[C@@H](CC=O)C[C@@H](C)[C@@H](O)/C=C\C=C/C[C@@H](C)OC(=O)C[C@@H](OC(=O)CC)[C@H]3OC)O[C@H]2C)C[C@]1(C)O,inactive,
O=C(c1ccc(Cl)cc1)N1CCCC(c2ccccc2)=N1,inactive,
COc1ccc(Br)cc1/C=C/C(=O)Nc1c(C)cccc1C,inactive,
CC(C)C(=O)c1c(C(C)C)nn2ccccc12,0.0398 µM (active),
Cc1ccc(NCCC(=O)c2ccc(Cl)cc2)cc1,inactive,

SMILES,AC50,"activity, negative = inhibition"
CC(C)(C(=O)c1cccnc1)c1cccnc1,inactive,
CC1=NN(c2ccc(S(=O)(=O)O)cc2)C(=O)/C1=C\c1ccc(Cl)cc1,,5.53% [at 11.4 µM]
COc1ccccc1CNCC(O)(c1ccc(Cl)cc1)c1ccc(Cl)cc1,0.316 µM (active),
COc1ccc(N2CCc3c(C)nc4c(OC)cc(OC)cc4c32)c(OC)c1,0.1 µM (active),
CCCCN(CC)Cc1ccc(CNC(=O)Nc2ccc(OC)cc2OC)o1,0.501 µM (active),
OCCCNCc1ccccn1,,12.8% [at 11.4 µM]
CCCc1cc(=O)oc2cc(OCC(=O)N3CCc4ccccc43)ccc12,inactive,
CN1[C@H](CC(=O)c2ccccc2)CCC[C@H]1C[C@H](O)c1ccccc1,25.1 µM (active),
CCOC(=O)c1c(N2C(=O)Nc3cc(Cl)c(Cl)cc3N2O)sc2c1CCCCC2,inactive,
Cc1nnc(C)n1/N=C/c1ccc(-c2ccccc2)cc1,inactive,
Cc1ccc(-c2nn3c(C)nnc3c3ccccc23)cc1S(=O)(=O)NCCN1CCOCC1,inactive,
CC(=O)Nc1c(C(=O)N2CCOCC2)cnn1-c1ccc(C)c(C)c1,inactive,
CCCn1c(=O)c2c(ncn2C)n(CCC)c1=O,inactive,
COC(=O)C(NC(=O)c1ccc(Cl)cc1)(Nc1nc(C)cs1)C(F)(F)F (stereo unspecified),inactive,
COc1cccc(Cn2c(=O)c(-c3cccc(C#N)c3)nc3cnc(N4CCN(C)CC4)nc32)c1,inactive,
COc1cccc(-c2nc(N(C)Cc3ccco3)c3ccccc3n2)c1,5.01 µM (active),
Cc1cc2nc(C)n(CCCN)c2cc1C,inactive,
Cc1ccc2[nH]c3c(c2c1)CN(C(=O)CN1c2ccc(F)cc2CCC1C)CC3 (stereo unspecified),inactive,
COc1ccc2[nH]c3c(NCCCN4CCCC4=O)ncnc3c2c1,inactive,
CCN1CCN(C(c2ccccn2)c2c(NC(=O)c3ccccc3)sc(C)c2C)CC1 (stereo unspecified),14.1 µM (active),
CN1CCCC2(CCN(S(=O)(=O)c3ccccc3)CC2)C1,inactive,
O=C(N/N=C/c1cccc(Oc2ccccc2)c1)c1cccc(Br)c1,inactive,
